Records with an inconclusive call do not appear. A call without a number means that no potency is given here. The source made the active and inactive calls. The call rests on the fitted dose curve; in most records, active means well fitted curve in the direction sought with a large enough effect; inconclusive means small, poorly fitted or top-dose-only effect, or another doubt; inactive means no such curve, though single readings can be large; an effect the other way counts as inactive or inconclusive.
Legend:
[1] = HPAF-II Cancer Cell Toxicity qHTS against the NCATS CANVASS Library (AID 1347346); further: nearly all actives have a fitted effect of over 55% in size; further: potency means the concentration at half of the fitted maximal effect
In short: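 Cytotoxicity read-out was CellTiter-Glo luminescence after 72 h at 37 degrees C exposure of HPAF-II cells (1000/well) to compounds in an 11-point titration.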

[2] = OV-SAHO Cancer Cell Toxicity qHTS against the NCATS CANVASS Library (AID 1347348); further: nearly all actives have a fitted effect of over 55% in size; further: potency means the concentration at half of the fitted maximal effect
In short: (§1)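 Cells were seeded at 1000 per well, allowed 4 h at 37 degrees C/5% CO2, then pin-treated with an 11-point compound series. After 72 h, viability was read as CellTiter-Glo luminescence following 15min at room temperature.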

[3] = Panc-1005 Cancer Cell Toxicity qHTS against the NCATS CANVASS Library (AID 1347349); further: nearly all actives have a fitted effect of over 60% in size; further: potency means the concentration at half of the fitted maximal effect
In short: as §1

[4] = COV-362 Cancer Cell Toxicity qHTS against the NCATS CANVASS Library (AID 1347352); further: series mostly up to about 38 µM
In short: (§2)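 Toxicity was measured as CellTiter-Glo luminescence after 72 h exposure to an 11-point compound series. Compound was added to 1000 cells/well 4 h after seeding.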

[5] = UWB1.289-WTBRCA1 Cancer Cell Toxicity qHTS against the NCATS CANVASS Library (AID 1347354); further: potency means the concentration at half of the fitted maximal effect
In short: as §2

[6] = HEK-293 Cancer Cell Toxicity qHTS against the NCATS CANVASS Library (AID 1347355); further: nearly all actives have a fitted effect of over 65% in size; further: potency means the concentration at half of the fitted maximal effect; on outcome: series mostly up to about 46 µM
In short: as §2

[7] = HPAF-II 24hr Apoptosis Induction qHTS against the NCATS CANVASS Library (AID 1347356)
In short: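 Caspase-Glo 3/7 luminescence, read after 15 min room-temperature development, measures apoptosis in HPAF-II cells treated 24 h at 37 degrees C with an 11-point concentration series; 500 cells/well; doxorubicin control.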

[8] = KB-8-5-11 Cancer Cell Toxicity qHTS against the NCATS CANVASS Library (AID 1347364); further: nearly all actives have a fitted effect of over 75% in size; further: potency means the concentration at half of the fitted maximal effect
In short: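 Viability read as CellTiter-Glo luminescence after 72 h at 37 °C, 5% CO2. 11-point compound series on 500 KB-8-5-11 cells/well in DMEM/10% FBS. Follow-up plating included 1 uM tariquidar in the medium.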

[9] = SDT Cancer Cell Toxicity qHTS against the NCATS CANVASS Library (AID 1347365); further: nearly all actives have a fitted effect of over 60% in size; further: potency means the concentration at half of the fitted maximal effect
In short: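 Cytotoxicity taken from CellTiterGlo ATP luminescence after 72 hr at 37C, 5% CO2. Canine glioma line SDT, 500 cells/well, treated at 11 concentrations; bortezomib dose series as control.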

[10] = qHTS for ATAD5 Agonist screened against the NCATS CANVASS Library (AID 1347367)
In short: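 Luminescence read-out: ATAD5-driven luciferase in stably transfected HEK 293T cells, which rises post-transcriptionally with DNA damage. Cells were exposed 16hr at 37C to test compound; a CellTiter-Fluor fluorescence read (1hr) measured viability first.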

[11] = qHTS for Hypoxia signaling pathway (HIF-1) antagonists against the NCATS CANVASS Library (AID 1347374); further: nearly all actives have a fitted effect of over 60% in size; further: potency means the concentration at half of the fitted maximal effect
In short: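 Antagonism scored as loss of CoCl2-driven (60 uM stock added) HRE beta-lactamase signal, read by CCF4 FRET at 460/530 nm. Compounds were tested in an 11-point series on ME-180 reporter cells for 17 hrs at 37C, with parallel CellTiter-Glo cytotoxicity.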

[12] = qHTS for Hypoxia signaling pathway (HIF-1) agonists against the NCATS CANVASS Library (AID 1347375)
In short: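 Beta-lactamase reporter under HRE control in ME-180 cells; compounds (11-point qHTS series) added after 5 hrs plating, then 17 hrs at 37C. FRET substrate read after 2 hr; same-well CellTiter-Glo luminescence gave viability and normalization.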

[13] = Cytotoxicity qHTS for assessment of Hepg2 cells membrane integrity screened against the NCATS CANVASS Library (AID 1347387)
In short: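 Membrane damage quantified as fluorescent LDH-release signal (ex 560, em 590 nm) in HepG2 cells treated 5 hr at 37C. qHTS format, 11 concentrations spanning 0.59 nM - 46 uM final, cells plated at 2000 per well the night before.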

[14] = qHTS for activators of Nrf2/ARE signaling pathway screened against the NCATS CANVASS Library (AID 1347391); further: nearly all actives have a fitted effect of over 60% in size
In short: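 Eleven-point qHTS, 16 h treatment of HepG2 cells carrying an ARE-driven beta-lactamase reporter; CCF4 ratio read (405 nm excitation, 460 and 530 nm emission), with CellTiter-Glo ATP luminescence for viability.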

[15] = qHTS for inhibitors of ER calcium dysfunction: SERCaMP assay screened against the NCATS CANVASS Library (AID 1347393); further: nearly all actives have a fitted effect of over 40% in size; further: potency means the concentration at half of the fitted maximal effect
In short: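 Thapsigargin-induced ER calcium depletion drives GLuc-SERCaMP secretion from SH-SY5Y cells; compounds given 16 h beforehand were scored by lowered coelenterazine luminescence after 4 h challenge.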

[16] = Vero-766 cells viability qHTS against the NCATS CANVASS Library: Counterscreen for Zika virus inhibition assay (AID 1347394); further: nearly all actives have a fitted effect of over 60% in size; further: potency means the concentration at half of the fitted maximal effect
In short: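 CellTiter-Glo luminescence, lower signal indicating cytotoxicity. Vero 766 cells without Zika virus, 1000 cells/well, plated overnight, then treated 72 h at 37C across an 11-point series.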

[17] = Viability qHTS for inhibitors of the SERCaMP assay screened against the NCATS CANVASS Library (AID 1347400); further: nearly all actives have a fitted effect of over 70% in size; further: potency means the concentration at half of the fitted maximal effect
In short: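 CellTiter-Glo luminescence measured cytotoxicity after 48 h at 37C of compound treatment (11-point series). Cells were SH-SY5Y-GLuc SERCaMP MJH297 derivatives, seeded at 1000 per well 4 h beforehand.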

[18] = Redox Reaction Profiling qHTS: Assay Interference Panel against the NCATS CANVASS Library (AID 1347401)
In short: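 Redox-cycling liability assessed as DTT-driven conversion of resazurin (5 uM, with 200 uM DTT, HEPES pH 7.3) to fluorescent resorufin. Fluorescence at 525/598 nm measured initially and after 15 min dark incubation.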

[19] = A2780 Cisplatin Sensitive Ovarian Cancer Cell Toxicity qHTS against the NCATS CANVASS Library (AID 1347353); further: nearly all actives have a fitted effect of over 60% in size; further: potency means the concentration at half of the fitted maximal effect
In short: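 Cisplatin-sensitive A2780 ovarian cells (750/well) received compound in 11 concentrations, and were incubated 72 h at 37 °C. ATP content was measured by ATPLite luminescence; bortezomib served as control.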

[20] = qHTS for activators of dead-cell proteases activity screened against the NCATS CANVASS Library (AID 1347392);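 further: luminescence from protease leaking out of membrane-damaged cells cleaving impermeant substrate; rising signal means more cytotoxicity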
In short: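 Luminescent dead-cell protease readout (AAF-aminoluciferin, 15 min, room temperature) after 5 h compound treatment of HepG2 cells (2000/well, pre-attached 18 h). Eleven concentrations.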

Row | SMILES | Potency [1] | Potency [2] | Potency [3] | Potency [4] | Potency [5] | Potency [6] | outcome [7] | Potency [8] | Potency [9] | Potency [10] | Potency [11] | outcome [12] | outcome [13] | Potency [14] | Potency [15] | Potency [16] | Potency [17] | Potency [18] | Potency [19] | Potency [20]
1 | CC(=O)N[C@H](C)c1nc(/C=C/C=C/C(=O)CC2CC(=O)CC[C@]2(C)O)cs1 (stereo not given in full) | inactive | inactive | inactive | inactive | inactive | inactive | inactive | inactive | inactive | inactive | inactive | inactive | inactive | inactive | inactive | inactive | inactive | inactive | – | –
2 | Cc1cc(O)cc2c1C(=O)c1c(O)cc(O)cc1C2=O | inactive | inactive | inactive | inactive | inactive | inactive | inactive | inactive | inactive | inactive | inactive | inactive | – | inactive | inactive | inactive | inactive | inactive | inactive | –
3 | O=C1CC(c2ccc(O)cc2)Oc2cc(O)ccc21 (stereo not given) | inactive | inactive | inactive | inactive | inactive | inactive | inactive | inactive | – | inactive | inactive | inactive | inactive | – | 30.5 µM (active) | inactive | inactive | – | – | –
4 | O=c1cc(-c2ccc(O)cc2)oc2cc(O)c([C@@H]3OC(CO)[C@H](O)[C@@H](O)[C@H]3O)c(O)c12 (stereo not given in full) | inactive | inactive | inactive | inactive | inactive | inactive | inactive | inactive | inactive | inactive | inactive | inactive | inactive | inactive | inactive | inactive | inactive | – | inactive | inactive
5 | C/C(=C\[C@@H](C)CC/C=C/CC/C=C/C(=O)O)[C@@H](O)[C@H](C)C(=O)CCCC1CC(=O)NC(=O)C1 | inactive | inactive | inactive | inactive | inactive | inactive | inactive | inactive | – | inactive | inactive | inactive | inactive | inactive | inactive | inactive | inactive | – | inactive | inactive
6 | COc1cc2c(cc1OC)[C@@H](c1ccc3c(c1)OCO3)C(C)[C@@H](C)C2=O (stereo not given in full) | – | inactive | inactive | inactive | inactive | – | – | – | – | inactive | inactive | inactive | – | – | 34.3 µM (active) | inactive | inactive | inactive | – | inactive
7 | [C-]#[N+][C@@]12C(=O)[C@@H]3[C@@H](O[C@@]4(C(=O)N(C)c5cccc1c54)C3(C)C)C(=O)[C@@]2(C)C=C | inactive | inactive | inactive | inactive | inactive | inactive | inactive | inactive | inactive | inactive | 2.98 µM (active) | – | inactive | inactive | – | inactive | inactive | – | inactive | inactive
8 | CO[C@@H](C[C@@H](C)[C@@H](O)/C=C/C=C/CNC(=O)C(C)(C)[C@H](O)\C(C)=C/C=C\C=C\Cc1cnco1)[C@]1(O)[C@@H](C)C(=O)N(C)[C@@]12COC2=O | inactive | inactive | inactive | inactive | inactive | inactive | inactive | inactive | inactive | inactive | inactive | inactive | inactive | inactive | inactive | inactive | inactive | inactive | inactive | inactive
9 | C=C(C)C(=O)O[C@H]1C[C@@]2(C)OC(=CC2=O)/C(C)=C\[C@H]2OC(=O)C(=C)[C@H]12 | 6.68 µM (active) | 5.29 µM (active) | 1.88 µM (active) | – | 10.6 µM (active) | 1.05 µM (active) | inactive | 2.96 µM (active) | 1.66 µM (active) | – | 1.67 µM (active) | – | – | – | 0.216 µM (active) | 13.2 µM (active) | 4.8 µM (active) | inactive | 0.662 µM (active) | –
10 | C[C@@]12C[C@@H](C[C@@H]3C(=O)O[C@@H](c4ccoc4)[C@H](OC(=O)c4ccccc4)[C@@H]31)OC2=O | inactive | inactive | inactive | inactive | inactive | inactive | inactive | inactive | inactive | inactive | inactive | inactive | inactive | inactive | inactive | – | inactive | inactive | inactive | inactive
